We go through 20 molecules from PubChem BioAssay (NCI).

This is part of a sample that, as a whole, favours compounds with a hit. Of some 79,000 tested, about 15% had one in any assay. A number with no mark means an inactive call. Active and inactive are the calls of the source. No stated cut-off is given here; in the data, active means growth inhibition above about 70%; inactive means the rest.

A short description of assay [1]: NCI Yeast Anticancer Drug Screen. Data for the rad50 strain (AID 155).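 Further: 0% = growth of vehicle-only cultures of the same strain.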 Particulars: S. cerevisiae rad50 strain growth inhibition; at 50.0 µM; stronger effect = higher value. The method, boiled down:
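A DNA repair-deficient yeast mutant serves as the test organism; compound-induced growth inhibition is calculated against vehicle-treated cells.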

The nature of assay [2]: NCI Yeast Anticancer Drug Screen. Data for the mec2-1 strain (AID 157). The settings on record: S. cerevisiae mec2-1 strain, at 50.0 µM, stronger effect = higher value. The method, boiled down:
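Growth inhibition is read against vehicle-treated controls after compound exposure of the mec2-1 yeast strain, which is defective in DNA damage repair or cell cycle control.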

A short description of assay [3]: NCI Yeast Anticancer Drug Screen. Data for the sgs1 mgt1 strain (AID 161).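 Further: 0% = growth of cultures given vehicle only.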 The settings on record: S. cerevisiae sgs1 mgt1 strain, at 50.0 µM, stronger effect = higher value. A digest of the protocol:
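Yeast cells carrying a defined DNA-repair defect were exposed to test compounds. Growth inhibition was measured relative to vehicle-treated controls.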

The nature of assay [4]: NCI Yeast Anticancer Drug Screen. Data for the cln2 rad14 strain (AID 165).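 Further: 0% = growth equal to vehicle treated cultures.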 Particulars: S. cerevisiae cln2 rad14 strain, at 50.0 µM, stronger effect = higher value. A digest of the protocol: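 Growth inhibition, relative to vehicle-treated controls, is the read-out. The test organism is a yeast strain with defined genetic alterations, cln2 rad14.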
A short description of assay [5]: NCI Yeast Anticancer Drug Screen. Data for the bub3 strain (AID 167). The settings on record: S. cerevisiae bub3 mutant strain, at 50.0 µM, stronger effect = higher value. The method, boiled down:
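Inhibition values come from growth of compound-treated mutant yeast normalised to vehicle-treated controls.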

Assay [6] is described as follows: NCI Yeast Anticancer Drug Screen. Data for the mlh1 rad18 strain (AID 175). The settings on record: S. cerevisiae mlh1 rad18 strain growth inhibition; at 50.0 µM; stronger effect = higher value. The method, boiled down: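 Cells of a genetically altered yeast strain, deficient in DNA damage repair, were treated with compound. Their growth was then compared with that of vehicle-treated cultures to give inhibition.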

In the case of `C[N+]1(C)N=C(c2ccccc2)C=C1[O-]`, the growth inhibition in assay [1] was 13.4%; in assay [2] it was -9.75%; in assay [3] it was -6.65%; in assay [4], -53.9%; in assay [5], -2.5%; in assay [6], -3.85%.
For `COc1ccc2c(CC(=O)O)cc(=O)oc2c1`, the growth inhibition is 12.2% in assay [1]; -22.8% in assay [2]; 15.4% in assay [3]; 7.7% in assay [4]; 8.95% in assay [5]; 14.2% in assay [6].
`Cc1ccc(N2C(=O)CSC2=S)cc1F`: the growth inhibition is 1.55% in assay [1]; 6.55% in assay [2]; 47.4% in assay [3]; 8.15% in assay [4]; 5.6% in assay [5]; 10.7% in assay [6].
For `Nc1nnc(-c2ccc(Br)cc2)o1`, the growth inhibition in assay [1] is 3.05%; in assay [2] it was -16.9%; in assay [3], -14.2%; in assay [4], -5%; in assay [5], -25.9%; in assay [6], 5%.
As to `CN(CCSSCCN(C)/N=C/c1ccccc1)/N=C/c1ccccc1`, the growth inhibition was -30.6% in assay [1]; -10% in assay [2]; -26.7% in assay [3]; -27.6% in assay [4]; -10.7% in assay [5]; -17.1% in assay [6].
Take `C/C(=N\NC(=O)CC(=O)N(C(=O)c1ccc(Cl)cc1)c1ccc(C)cc1)c1ccccc1O`: the growth inhibition is -2.05% in assay [1]; -26% in assay [2]; -10.2% in assay [3]; 5.9% in assay [4]; -1.3% in assay [5]; -29.6% in assay [6].
Regarding `O=C1C=C(c2ccccc2)C(=O)C(c2ccccc2)=C1c1ccccc1`, the growth inhibition is 73.2% (active) in assay [1]; 88.2% (active) in assay [2]; 88.8% (active) in assay [3]; 80% (active) in assay [4]; 78.2% (active) in assay [5]; 89.6% (active) in assay [6].
Consider `O=C1c2ccccc2C(=O)N1CC1(C(=O)O)NCCS1(=O)=O` (stereo not given), for which the growth inhibition was 3.3% in assay [1]; -7.5% in assay [2]; -22.3% in assay [3]; 26.8% in assay [4]; -48.9% in assay [5]; 10.1% in assay [6].
For `CCOC(=O)C(C#N)C1=CC(=O)C(=O)c2ccc(OC)cc21` (stereo not given), the growth inhibition in assay [1] was 14%; in assay [2] it was 11.3%; in assay [3], -5.5%; in assay [4], 27.9%; in assay [5], -9.95%; in assay [6], 9.1%.
Turning to `N#CC(C#N)=CNC(=S)Nc1ccc(S(=O)(=O)Nc2nccs2)cc1`, the growth inhibition is -24.7% in assay [1]; -35.8% in assay [2]; -13.4% in assay [3]; 4.85% in assay [4]; -3.05% in assay [5]; -3.65% in assay [6].
Turning to `C/C(Nc1ccc(F)cc1)=C1/CCOC1=O`, the growth inhibition in assay [1] was 9.8%; in assay [2], -17.9%; in assay [3], -1.5%; in assay [4], -43.5%; in assay [5], 13.8%; in assay [6] it was -11.5%.
Turning to `COC(=O)c1ccccc1S(=O)(=O)NC(C)C`, the growth inhibition in assay [1] was 10.8%; in assay [2], -1.15%; in assay [3], 16.9%; in assay [4] it was 11.8%; in assay [5], -4.7%; in assay [6] it was 25.8%.
In the case of `O=C(NC1(C(=O)O)CCCC1)C(F)(F)F`, the growth inhibition in assay [1] is -13.8%; in assay [2] it was 14.7%; in assay [3], -14.2%; in assay [4], -25.3%; in assay [5] it was 2.45%; in assay [6] it was -8.25%.
With `Nc1ncnc2c1nnn2CCCCCC(=O)O`, the growth inhibition in assay [1] was -6.25%; in assay [2], 27.8%; in assay [3] it was 21.8%; in assay [4], -7.95%; in assay [5] it was 11.8%; in assay [6], -13.9%.
Take `CN1CCS(=O)(=O)NC(Cc2ccccc2)C(=O)N2CCCC2C1=O` (stereo not given): the growth inhibition was -6.5% in assay [1]; -13.2% in assay [2]; -4.5% in assay [3]; 29.6% in assay [4]; -11.7% in assay [5]; -8.5% in assay [6].
On to `CCOC(=O)C1(C)CCCC1=O` (stereo not given), for which the growth inhibition in assay [1] is 13.8%; in assay [2], -8.6%; in assay [3], 3.95%; in assay [4] it was 6.95%; in assay [5] it was 2.6%; in assay [6], -0.4%.
`O=C(CO)C(O)C(O)C(O)CO` (stereo not given): the growth inhibition in assay [1] was 1.65%; in assay [2], -9.75%; in assay [3], -7.45%; in assay [4], 8.75%; in assay [5], 19.9%; in assay [6], 0.95%.
With `Cc1nc2ccc(Cl)cc2c(Cl)c1CCCl`, the growth inhibition in assay [1] is 12.1%; in assay [2] it was 6.5%; in assay [3], -19.9%; in assay [4], -8.15%; in assay [5] it was 31.5%; in assay [6] it was 13.8%.
As for `CC(=O)Nc1cccc(OCCOc2ccccc2[N+](=O)[O-])c1`, the growth inhibition in assay [1] was -0.6%; in assay [2], -11.3%; in assay [3], -8.65%; in assay [4], 3.15%; in assay [5] it was 4.7%; in assay [6], 8.2%.
With `Cc1ccc(S(=O)(=O)NC2C(=O)c3ccccc3C(=O)C2n2ccnc2)cc1` (stereo not given), the growth inhibition was 4.85% in assay [1]; -1.8% in assay [2]; 0.75% in assay [3]; 2.75% in assay [4]; 7.8% in assay [5]; -21.5% in assay [6].
